Experimental findings from the supplement of paper PMC5662767 are described below.

The structures appear in SMILES notation.
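Further: flow cytometry read-out as median GFP intensity of gated cells, compounds added 30 min before Hh-conditioned or mock medium, mock-treated cells serving as unstimulated baseline.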

This experiment has as its system Drosophila S2 cl14 SmoIP sensor cells. Description: normalized SmoIP GFP fluorescence (untreated unstimulated = 0%, untreated Hh-stimulated = 100%); higher = more Smo activation sensor fluorescence. As to conditions: stimulation: Hh conditioned medium (+Hh); compound concentration: 2 uM; 24 h.
Regarding `O=C(O)C(O)Cc1ccc(O)c(O)c1` (stereo not drawn) [Sodium-Danshensu], the “normalized SmoIP GFP fluorescence” value is 93.6%.
Under `N#C/C(=C(/N)Sc1ccc(N)cc1)c1ccccc1C(F)(F)F` stands 131%.
On to `CC(C)(C)c1cc(C(C)(C)C)c(NC(=O)c2c[nH]c3ccccc3c2=O)cc1O`, for which the “normalized SmoIP GFP fluorescence” value is -31.6%.
With `Cn1c(=O)n(-c2ccc(C(C)(C)C#N)cc2)c2c3cc(-c4cnc5ccccc5c4)ccc3ncc21`, the “normalized SmoIP GFP fluorescence” value was 113%.
For `NS(=O)(=O)C#Cc1ccccc1` [pifithrin-u], the “normalized SmoIP GFP fluorescence” value amounted to 103%.
As for `CO[C@H]1C[C@@H]2CC[C@@H](C)[C@@](O)(O2)C(=O)C(=O)N2CCCC[C@H]2C(=O)O[C@H]([C@H](C)C[C@@H]2CC[C@@H](OCCO)[C@H](OC)C2)CC(=O)[C@H](C)/C=C(\C)[C@@H](O)[C@@H](OC)C(=O)[C@H](C)C[C@H](C)/C=C/C=C/C=C/1C` [Everolimus(RAD001)], the “normalized SmoIP GFP fluorescence” value is 32.9%.
For the molecule `Cc1c(CN2CCN(C(=O)[C@H](C)O)CC2)sc2c(N3CCOCC3)nc(-c3cnc(N)nc3)nc12`, the “normalized SmoIP GFP fluorescence” value amounted to 69.8%.
Under `NS(=O)(=O)c1ccc(NC(=O)Nc2ccc(F)cc2)cc1` stands 101%; under `CC(C)[C@H](C(=O)Nc1ccc(C(=O)NO)cc1)c1ccccc1`, 299%; under `O=C(CCCCCCC(=O)Nc1ccccc1)NO` [Vorinostat-(SAHA)], 89.9%.
For the molecule `Cn1c(=O)c2[nH]cnc2n(C)c1=O` [Aminophylline(Truphylline)], the “normalized SmoIP GFP fluorescence” value was 98.8%.
The value for `CC(=O)N1CCN(c2ccc(OCC3COC(Cn4ccnc4)(c4ccc(Cl)cc4Cl)O3)cc2)CC1` (stereo not drawn) [Ketoconazole] was 109%; that for `Cc1cc(C)nc(NS(=O)(=O)c2ccc(NC(=S)NC(=O)COc3ccc(Br)cc3Cl)cc2)n1` was 105%.
